Laboratory results taken from PubChem BioAssay (NCI).
The panel holds about 83,000 compounds, 20% with a hit somewhere; the sample as a whole holds those more often.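 Single-dose data. Exposure time 48 hours. Values below 10 considered active.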 Values without a mark were called inactive. The source made the active and inactive calls.

Each molecule was assayed on SF-295 CNS (assay: NCI-60 one-dose screen, 48 h (100 = growth as untreated, 0 = no growth, -100 = all killed)). Conditions: 10 µM unless noted.
`Nc1ccc(CCCCc2ccccc2)c(Cl)c1` gave a growth of 104%.
Molecule `Nc1ccc(S(=O)(=O)Nc2ccsc2-c2nc(-c3ccccc3)no2)cc1` has a growth of 69.8%.
With `C=C(CNCCc1ccc(O)cc1)[C@@H]1CC[C@]2(COC3CCCCO3)CC[C@]3(C)[C@H](CC[C@@H]4[C@@]5(C)CCC(NCCO)C(C)(C)[C@@H]5CC[C@]43C)[C@@H]12` (stereo partly drawn) the growth was -82.4% (active).
Molecule `OC(COc1cccc2ccccc12)CN1CCN(c2ccccc2)CC1` (stereo not drawn) has a growth of 73.3%.
`Cc1[nH]c(-c2nc3ccccc3[nH]2)c(C)c1C(=O)N1CCc2sccc2C1` was tested, and the growth was 100%.
In the case of `CC(C)n1nc(C#Cc2cccc(NC(=O)c3cccc(C(F)(F)F)c3)c2)c2c(N)ncnc21`, the growth is reported as -14.9% (active).
With `Cc1cc(NS(=O)(=O)c2ccccc2)c(OS(=O)(=O)c2ccccc2)cc1C` the growth was 113%.
`OCCCCc1nccc2c1[nH]c1ccccc12` was tested, and the growth was 102%.
`C=C(C)[C@@H]1CC[C@]2(CNCCO)CC[C@]3(C)[C@H](CC[C@@H]4[C@@]5(C)CCC(N)[C@@](C)(CO)[C@@H]5CC[C@]43C)[C@@H]12` (stereo partly drawn) was tested, and the growth was -19.6% (active).
For `OC(c1cccc(OCc2ccccc2)c1)c1nnc(-c2ccccc2)o1` (stereo not drawn), the growth was 64%.
In the case of `Cl.[Pt].[c-]1ccccc1-c1ccccn1.c1ccc(P(c2ccccc2)C([PH+](c2ccccc2)c2ccccc2)[PH+](c2ccccc2)c2ccccc2)cc1`, the growth is reported as 7.09% (active).
In the case of `COc1cc2c(c(OC)c1OC)C(=O)/C(=C/c1cc(C)c(O)c(C)c1)S2`, the growth is reported as 13.7%.
`O=C(Nc1ccccn1)[C@H](O)[C@@H](O)C(=O)N1CCOCC1` was tested, and the growth was 109%.
`CC(C)(C)N1CC(OC(N)=O)C1` showed a growth of 113%.
`O=C(NC1CCOCC1)c1ccc2c(c1)CN(c1ncc(Cc3cccc(-n4cccn4)c3)s1)CC2` gave a growth of 62.5%.
`CN1C[C@@H](c2ccc(Cl)cc2)[C@]2(NC(=S)N(c3ccc(F)c(Cl)c3)C2=O)[C@@]12C(=O)NC1C=CC(Cl)=C[C@H]12` (stereo partly drawn) showed a growth of 46.8%.
In the case of `CCCN1CCN(c2ccc3nc(-c4ccc5nc(-c6ccc(OCC)c(OCC)c6)[nH]c5c4)[nH]c3c2)CC1`, the growth is reported as -63.2% (active).
`NC(=S)c1csc(CCNC(=O)c2ccccc2)n1` gave a growth of 96.9%.
With `CCN(CCO)CC(=O)c1cc(Cl)cc(Cl)c1Cl` the growth was 97.8%.
`C=CC(=O)Nc1cccc(C)c1Nc1cc(-c2cccnc2Cc2c(C)c(OC)cc(OC)c2C)ncn1` was tested, and the growth was 43%.
Work on `N#Cc1c(NC(=O)c2ccccc2I)sc2c1CCCC2` yielded a growth of 21.1%.
Work on `C#CC[C@H](N)C(=O)O` yielded a growth of 102% [20 µM].
In the case of `COc1ccc(-n2ncn(CCCCCCn3cnn(-c4ccc(OC)cc4)c3=O)c2=O)cc1`, the growth is reported as 93.6%.
`CC(C)OC(=O)OCOP(=O)(OCOC(=O)OC(C)C)C1CCCN(O)C1=O` (stereo not drawn) gave a growth of 62.8%.
`O=C(/C=C/C12c3ccccc3C(c3ccccc31)C1C(=O)N(c3ccc(Cl)cc3)C(=O)C12)c1ccccn1` (stereo not drawn) was tested, and the growth was -9.27% (active).
For `Cc1ccc(S(=O)(=O)N(CC[C@@H]2C[C@H]2c2cc3ccccc3o2)C(=O)NC2CCCCC2)cc1`, the growth was 110%.
Work on `COc1cc2c(cc1OC)-c1ccc3cc4c(cc3c1N(CCCN1CCCCC1)C2)OCO4` yielded a growth of 56.9%.
With `COc1cc2cc(Oc3ccc(NC(=O)Nc4cc(C(F)(F)F)cc(C(F)(F)F)c4)cc3)c(C)nc2cc1OCCN1CCCCC1` the growth was -81.8% (active).
For `CCN(CC)CCOC(=O)Nc1ccccc1Cl`, the growth was 104%.
For `COc1cc(CNC(=O)/C=C/C=C/c2ccc3c(c2)OCO3)ccc1OCc1cn(-c2ccc(Cl)c(Cl)c2)nn1`, the growth was -39% (active).
`N#C/C=C(\c1ccc([N+](=O)[O-])cc1)n1nnc2cc(Cl)c(Cl)cc21` showed a growth of 14.1%.
With `CNC(=O)c1c(NC(=O)c2ccc(C(C)(C)C)cc2)sc2c1CCC(=O)C2` the growth was 2.19% (active).
Work on `CCCCOc1ccc(NC(=O)n2nc(N=NN(C)C)c3ccc(Cl)cc32)cc1` yielded a growth of 101%.
Molecule `CC[C@@H](C[C@H](CCO)c1ccccc1)c1cc2ccccc2o1` has a growth of 99.5%.
Molecule `N=c1ccn2c(n1)OC1C(O)C(CO)OC12` (stereo not drawn) has a growth of 36.7%.
With `Cc1cc(N2CCCCC2)nc(N(CCNc2ccnc3cc(Cl)ccc23)Cc2ccccn2)n1` the growth was 21.5%.
`CCOc1ccc2nc(-c3cccc(OCC(=O)NC(C)C)c3)nc(Nc3ccc(-c4cn[nH]c4)cc3)c2c1` was tested, and the growth was -47.4% (active).
Work on `C=C1C(=O)O[C@H]2[C@H]1CC/C(Cn1cc(CNCCc3c[nH]c4ccc(Cl)cc34)nn1)=C\CC[C@@]1(C)O[C@@H]21` yielded a growth of 95.4%.
`CS(=O)(=O)c1ccc(-c2nc3cc(Cl)ccc3n2CC(=O)N/N=C/c2ccc(Cl)cc2)cc1` was tested, and the growth was -36.9% (active).

Each molecule was assayed on SF-539 CNS in the same assay as above. Conditions: 10 µM unless noted.
With `Nc1ccc(CCCCc2ccccc2)c(Cl)c1` the growth was 91.2%.
`Nc1ccc(S(=O)(=O)Nc2ccsc2-c2nc(-c3ccccc3)no2)cc1` gave a growth of 75.6%.
For `C=C(CNCCc1ccc(O)cc1)[C@@H]1CC[C@]2(COC3CCCCO3)CC[C@]3(C)[C@H](CC[C@@H]4[C@@]5(C)CCC(NCCO)C(C)(C)[C@@H]5CC[C@]43C)[C@@H]12` (stereo partly drawn), the growth was -91.9% (active).
`OC(COc1cccc2ccccc12)CN1CCN(c2ccccc2)CC1` (stereo not drawn) showed a growth of 99.8%.
`Cc1[nH]c(-c2nc3ccccc3[nH]2)c(C)c1C(=O)N1CCc2sccc2C1` gave a growth of 87.5%.
For `CC(C)n1nc(C#Cc2cccc(NC(=O)c3cccc(C(F)(F)F)c3)c2)c2c(N)ncnc21`, the growth was -73.9% (active).
`Cc1cc(NS(=O)(=O)c2ccccc2)c(OS(=O)(=O)c2ccccc2)cc1C` gave a growth of 98.5%.
`OCCCCc1nccc2c1[nH]c1ccccc12` gave a growth of 90.8%.
`C=C(C)[C@@H]1CC[C@]2(CNCCO)CC[C@]3(C)[C@H](CC[C@@H]4[C@@]5(C)CCC(N)[C@@](C)(CO)[C@@H]5CC[C@]43C)[C@@H]12` (stereo partly drawn) was tested, and the growth was -80.5% (active).
`OC(c1cccc(OCc2ccccc2)c1)c1nnc(-c2ccccc2)o1` (stereo not drawn) showed a growth of 93.1%.
With `Cl.[Pt].[c-]1ccccc1-c1ccccn1.c1ccc(P(c2ccccc2)C([PH+](c2ccccc2)c2ccccc2)[PH+](c2ccccc2)c2ccccc2)cc1` the growth was 8.54% (active).
For `COc1cc2c(c(OC)c1OC)C(=O)/C(=C/c1cc(C)c(O)c(C)c1)S2`, the growth was 7.47% (active).
For `O=C(Nc1ccccn1)[C@H](O)[C@@H](O)C(=O)N1CCOCC1`, the growth was 107%.
In the case of `CC(C)(C)N1CC(OC(N)=O)C1`, the growth is reported as 98%.
For `O=C(NC1CCOCC1)c1ccc2c(c1)CN(c1ncc(Cc3cccc(-n4cccn4)c3)s1)CC2`, the growth was 64.2%.
Work on `CN1C[C@@H](c2ccc(Cl)cc2)[C@]2(NC(=S)N(c3ccc(F)c(Cl)c3)C2=O)[C@@]12C(=O)NC1C=CC(Cl)=C[C@H]12` (stereo partly drawn) yielded a growth of 73.5%.
In the case of `CCCN1CCN(c2ccc3nc(-c4ccc5nc(-c6ccc(OCC)c(OCC)c6)[nH]c5c4)[nH]c3c2)CC1`, the growth is reported as -87.9% (active).
Work on `NC(=S)c1csc(CCNC(=O)c2ccccc2)n1` yielded a growth of 114%.
With `CCN(CCO)CC(=O)c1cc(Cl)cc(Cl)c1Cl` the growth was 104%.
`C=CC(=O)Nc1cccc(C)c1Nc1cc(-c2cccnc2Cc2c(C)c(OC)cc(OC)c2C)ncn1` was tested, and the growth was 3.02% (active).
Molecule `N#Cc1c(NC(=O)c2ccccc2I)sc2c1CCCC2` has a growth of 22.9%.
For `C#CC[C@H](N)C(=O)O`, the growth was 96% [20 µM].
In the case of `COc1ccc(-n2ncn(CCCCCCn3cnn(-c4ccc(OC)cc4)c3=O)c2=O)cc1`, the growth is reported as 91.7%.
Work on `CC(C)OC(=O)OCOP(=O)(OCOC(=O)OC(C)C)C1CCCN(O)C1=O` (stereo not drawn) yielded a growth of 75.5%.
For `O=C(/C=C/C12c3ccccc3C(c3ccccc31)C1C(=O)N(c3ccc(Cl)cc3)C(=O)C12)c1ccccn1` (stereo not drawn), the growth was -52.7% (active).
`Cc1ccc(S(=O)(=O)N(CC[C@@H]2C[C@H]2c2cc3ccccc3o2)C(=O)NC2CCCCC2)cc1` was tested, and the growth was 95%.
Molecule `COc1cc2c(cc1OC)-c1ccc3cc4c(cc3c1N(CCCN1CCCCC1)C2)OCO4` has a growth of 61.7%.
`COc1cc2cc(Oc3ccc(NC(=O)Nc4cc(C(F)(F)F)cc(C(F)(F)F)c4)cc3)c(C)nc2cc1OCCN1CCCCC1` was tested, and the growth was -94% (active).
`CCN(CC)CCOC(=O)Nc1ccccc1Cl` gave a growth of 102%.
Molecule `COc1cc(CNC(=O)/C=C/C=C/c2ccc3c(c2)OCO3)ccc1OCc1cn(-c2ccc(Cl)c(Cl)c2)nn1` has a growth of 74.4%.
`N#C/C=C(\c1ccc([N+](=O)[O-])cc1)n1nnc2cc(Cl)c(Cl)cc21` was tested, and the growth was -9.65% (active).
For `CNC(=O)c1c(NC(=O)c2ccc(C(C)(C)C)cc2)sc2c1CCC(=O)C2`, the growth was -51.9% (active).
`CCCCOc1ccc(NC(=O)n2nc(N=NN(C)C)c3ccc(Cl)cc32)cc1` gave a growth of 104%.
For `CC[C@@H](C[C@H](CCO)c1ccccc1)c1cc2ccccc2o1`, the growth was 104%.
`N=c1ccn2c(n1)OC1C(O)C(CO)OC12` (stereo not drawn) was tested, and the growth was 25.1%.
For `Cc1cc(N2CCCCC2)nc(N(CCNc2ccnc3cc(Cl)ccc23)Cc2ccccn2)n1`, the growth was 39.2%.
`CCOc1ccc2nc(-c3cccc(OCC(=O)NC(C)C)c3)nc(Nc3ccc(-c4cn[nH]c4)cc3)c2c1` was tested, and the growth was -79.6% (active).
`C=C1C(=O)O[C@H]2[C@H]1CC/C(Cn1cc(CNCCc3c[nH]c4ccc(Cl)cc34)nn1)=C\CC[C@@]1(C)O[C@@H]21` showed a growth of 53.6%.
For `CS(=O)(=O)c1ccc(-c2nc3cc(Cl)ccc3n2CC(=O)N/N=C/c2ccc(Cl)cc2)cc1`, the growth was -3.48% (active).
